IL1B secr inh: qHTS for Inhibitors of Inflammasome Signaling: IL-1-beta AlphaLISA Primary Screen; THP-1 LPS/ATP IL-1B secretion, AlphaLISA, 16 h; active compounds read low; activity change, % at 57.5 µM; 360,000 compounds, 4.7% hits; AID 743279, 2014; in the data active = activity change below about -50%; inconclusive = mostly about -30% to -49%; note: % is set by controls: 0 for no effect and ±100 for the full control effect
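Secreted IL-1B measured by AlphaLISA bead assay after 16 h compound exposure of THP-1 cells; compounds (final up to 57.5 uM) added 1 h before LPS (250 ng/mL) and ATP (1.25 mM) stimulation; lower signal means less secretion.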
TDP1 cell CPT: qHTS for Inhibitors of human tyrosyl-DNA phosphodiesterase 1 (TDP1): qHTS in cells in presence of CPT; 420,000 compounds, 12% hits; Potency, µM (titrated, usually from 46.2 µM), for inactives: at the highest dose activity change, negative = growth inhibition, usual class: inhibitors; AID 686979, 2013; chicken DT40 Tdp1-/-;hTDP1 cells + 20 nM CPT, ATP luminescence, 48 h; note: potency is the fitted concentration of half-maximal effect; % is set by controls: 0 for no effect and ±100 for the full control effect; nearly all actives have a fitted effect of over 55% in size
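Chicken DT40 Tdp1-/- cells complemented with human TDP1, 400 cells/well, exposed to compounds plus 20 nM camptothecin for at least 48 h at 37 C; viability read as ATP content by CellTiter-Glo luminescence.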
TDP1 cell noCPT: qHTS for Inhibitors of human tyrosyl-DNA phosphodiesterase 1 (TDP1): qHTS in cells in absence of CPT; DT40 Tdp1-/- hTDP1 cells, no CPT, ATP luminescence, 48 h; Potency, µM (series often up to 46.2 µM), without a hit: at the top dose activity change, negative = growth inhibition, most hits filed as inhibitors; 420,000 compounds, 15% hits; AID 686978, 2013; note: potency is the fitted concentration of half-maximal effect; % is set by controls: 0 for no effect and ±100 for the full control effect; nearly all actives have a fitted effect of over 55% in size
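Stably hTDP1-transfected Tdp1-null chicken DT40 cells were treated with library compounds minus camptothecin and grown for at least 48 hr at 37 °C, after which cellular ATP was quantified by luminescence.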
TDP1 inh: qHTS Assay for Inhibitors of Tyrosyl-DNA Phosphodiesterase (TDP1) | AID 485290, 2010 | 350,000 compounds, 0.28% hits | Potency, µM (highest dose often 130 µM), for the others: at the top dose activity change, negative = inhibition, hits mostly inhibitors | recombinant TDP1, AlphaScreen DNA substrate cleavage; note: potency is the fitted concentration of half-maximal effect; % is set by controls: 0 for no effect and ±100 for the full control effect; nearly all actives have a fitted effect of over 40% in size
Target sequence (Q9NUW8 whole entry, looked up): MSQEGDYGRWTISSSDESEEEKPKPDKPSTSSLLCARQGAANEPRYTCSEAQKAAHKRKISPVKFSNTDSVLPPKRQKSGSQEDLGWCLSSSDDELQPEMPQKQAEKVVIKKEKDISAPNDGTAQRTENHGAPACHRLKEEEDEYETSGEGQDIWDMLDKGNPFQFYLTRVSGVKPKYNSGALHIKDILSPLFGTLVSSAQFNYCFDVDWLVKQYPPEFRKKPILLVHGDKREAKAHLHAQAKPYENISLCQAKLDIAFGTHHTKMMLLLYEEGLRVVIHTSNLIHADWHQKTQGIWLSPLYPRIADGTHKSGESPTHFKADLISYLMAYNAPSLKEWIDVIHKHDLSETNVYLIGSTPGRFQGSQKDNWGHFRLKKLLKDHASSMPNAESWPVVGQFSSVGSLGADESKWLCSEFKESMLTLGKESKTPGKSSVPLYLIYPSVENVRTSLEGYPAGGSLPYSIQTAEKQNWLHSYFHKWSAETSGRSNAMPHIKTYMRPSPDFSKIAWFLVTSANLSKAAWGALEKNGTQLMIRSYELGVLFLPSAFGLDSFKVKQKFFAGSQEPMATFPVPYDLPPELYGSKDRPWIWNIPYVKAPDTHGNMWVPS
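Steps: enzyme plus compound, 15 min RT; add biotin/phosphotyrosine-FITC oligonucleotide (15 nM final), react 5 min; add donor/acceptor beads (10 ug/ml final), 10 min; read AlphaScreen. Tdp1 at 1 nM final.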
TGFb inhibitor: qHTS for Inhibitors of TGF-b | HepG2 CAGA-GFP TGF-b/SMAD3 reporter, GFP fluorescence, 18 h; TGF-beta stimulated, 500 pg/mL final | Potency, µM (doses to about 46.1 µM), for inactives: at the highest dose activity, negative = inhibition, hits mostly inhibitors | 410,000 compounds, 1.2% hits; note: potency is the fitted concentration of half-maximal effect; % is set by controls: 0 for no effect and ±100 for the full control effect; nearly all actives have a fitted effect of over 65% in size
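Cell-based qHTS in HEPG2 carrying a CAGA-GFP Smad reporter; compounds added before 500 pg/mL final TGF-beta, 18 h incubation at 37 degrees C, GFP fluorescence quantified per cell by imaging cytometry.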
HepG2 viability: qHTS for Inhibitors of TGF-b: Cytotox Counterscreen. HepG2 CAGA-GFP viability, ATP luminescence, 18 h. Potency, µM (titrated, usually from 46.1 µM), for the others: at the highest dose activity change, negative = cytotoxicity, usual class: cytotoxic. 410,000 compounds, 0.76% hits. AID 588856, 2011; note: potency is the fitted concentration of half-maximal effect
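CellTiter-Glo luminescence gave cytotoxicity after 18 hours at 37 degrees C. The cells were HepG2 CAGA-GFP in 1% FBS DMEM, stimulated with 500 pg/mL TGF-beta after compound addition. %Activity was normalised to no-cell wells (complete cell-killing) and DMSO (no toxicity), and curves were fitted and classified.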
The depositor's hits bear a star; ? = inconclusive; / = not tested or not shown; [ ] = remark or other dose. Sampled rows, rich in hits. Any-hit rate of the full collection: about 18%. Unless noted, calls come from the whole dose curve; as a rule, active = well fitted curve in the direction sought with a large enough effect; inconclusive = small, poorly fitted or top-dose-only effect, or another doubt; inactive = no such curve, though single readings can be large; an effect the other way counts as inactive or inconclusive.

SMILES	IL1B secr inh	TDP1 cell CPT	TDP1 cell noCPT	TDP1 inh	TGFb inhibitor	HepG2 viability
N#CNC(=Nc1cccc(Cl)c1)Oc1ccccc1	0	?	-25%	/	-29%	-59%
O=C(Nc1cccc(F)c1)NC1CC2CCCC(C1)N2C1CC1 (configuration not stated)	-14	?	?	4%	-1%	6%
COc1ccc(C(=O)Nc2cccc(-c3nc4ncccc4o3)c2C)cc1OC	-15	-29%	?	7%	21%	20%
Cc1[nH]c(SCC(=O)c2c(N)n(C)c(=O)n(C)c2=O)nc1Cc1ccccc1	0	?	-13%	4%	1%	3%
Cc1cccc(C(=O)N[C@H]2CC[C@@H](n3cc(C(=O)N4CCCC4)nn3)CC2)c1	/	23%[9.04 µM]	-7%	/	/	/
Cc1c(Cl)cccc1NC(=O)c1ccc(-n2ccnc2)nc1	-20	-10%	2%	0%	3%	-3%
Cc1cc(C2=NNC(=NCCc3ccccc3)SC2)c(C)n1-c1c(C)n(C)n(-c2ccccc2)c1=O	-3	-6%	-11%	/	1%	19%
COc1ccc(NC(=O)c2ccc([N+](=O)[O-])s2)c([N+](=O)[O-])c1	0	-27%	-8%	-12%	-2%	-1%
CC1(C)OC2CC3C4CC(F)C5=CC(=O)C=CC5(C)C4C(O)CC3(C)[C@]2(C(=O)CO)O1 (some centres not stated)	/	-25%	-12%	11%	/	/
Cc1ccc(S(=O)(=O)c2ccc([N+](=O)[O-])o2)cc1	-100*	0.033µM*	0.18µM*	/	10µM*	-100%
CC(=O)c1c(C)[nH]c(C(=O)Nc2cccc(S(=O)(=O)N3CCCCC3)c2)c1C	?	?	15µM*	6%	-29%	-42%
CCCn1c(=N)n(CC(=O)OCC)c2ccccc21	14	-7%	-1%	4%	?	7%
COc1cc(OC)c(OC)cc1C=Cc1ccc2ccccc2n1	-19	16µM*	15µM*	/	-24%	-28%
COC(=O)[C@]1(C)CCC[C@@]2(C)C3CC[C@@]4(C)C[C@]3(CCC21)CC4=NO (some centres not stated)	18	?	21µM*	0%	?	-17%
Cc1ccc(S(=O)(=O)N2CCCCC2)cc1NC(=O)CSc1nnc(C2CC2)n1C	23	-20%	-18%	-1%	-2%	-11%
COc1ccc(C2/C=C\CN(C(=O)Nc3ccc(C(F)(F)F)cc3)CC(=O)N2Cc2ccc(F)cc2)cc1 (configuration not stated)	0	15µM*	13µM*	9%	?	-45%
CCCCN1CC(N(C)CCN(C)C)CS1(=O)=O (configuration not stated)	27	13%	23%	/	3%	2%
CC(C)N(Cc1ccccc1)C(=O)COC(=O)c1cc(S(=O)(=O)N(C)C)ccc1N1CCCC1	-10	23µM*	15µM*	2%	3%	-24%
O=C(CN1CCN(c2nc(-c3ccc(Cl)cc3)cs2)CC1)NCc1ccco1	-8	?	?	0%	-28%	-23%
COc1ccc(OC)c(Nc2cc(C)c3ccccc3n2)c1	-6	?	?	/	?	-36%
Cc1ccc(/C([O-])=C(/C(=S)Nc2ccc(SC(F)F)cc2)[n+]2ccccc2)cc1[N+](=O)[O-]	0	?	12µM*	3%	?	-13%

Bioassay records deposited in PubChem BioAssay by National Center for Advancing Translational Sciences (NCATS).
